# Measurements published in PubChem BioAssay (NCI).
# Compounds without any hit were thinned out: in the full panel of roughly 83,000, 20% have a hit.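 Plates (96-well) were seeded with cells, treated with compound at one concentration, and incubated for 48 hours before percent growth was determined.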 Unmarked numbers belong to inactive results. The source made the active and inactive calls. How the source made its calls: active means growth percent below 10; inactive means the rest.
# Tests used:
# Test in all cases: NCI-60 one-dose screen, 48 h (100 = growth as untreated, 0 = no growth, -100 = all killed)
# Conditions in all cases: 10 µM unless noted
# NCI-H23 lung = system: NCI-H23 lung
# NCI-H226 lung = system: NCI-H226 lung
# NCI-H322M lung = system: NCI-H322M lung
# HOP-62 NSCLC = system: HOP-62 NSCLC
# NCI-H460 lung = system: NCI-H460 lung
# NCI-H522 lung = system: NCI-H522 lung
# A549/ATCC NSCLC = system: A549/ATCC NSCLC
# 786-0 renal = system: 786-0 renal
# COLO 205 colon = system: COLO 205 colon
# DU-145 prostate = system: DU-145 prostate
# K-562 leukemia = system: K-562 leukemia
# MALME-3M melanoma = system: MALME-3M melanoma
# MDA-MB-231 breast = system: MDA-MB-231 breast
# RXF 393 renal = system: RXF 393 renal
# SF-268 CNS = system: SF-268 CNS
# SF-295 CNS = system: SF-295 CNS
# SF-539 CNS = system: SF-539 CNS
# UACC-257 melanoma = system: UACC-257 melanoma
# M14 melanoma = system: M14 melanoma
# HCT-15 colon = system: HCT-15 colon
Structure (SMILES),growth (NCI-H23 lung),growth (NCI-H226 lung),growth (NCI-H322M lung),growth (HOP-62 NSCLC),growth (NCI-H460 lung),growth (NCI-H522 lung),growth (A549/ATCC NSCLC),growth (786-0 renal),growth (COLO 205 colon),growth (DU-145 prostate),growth (K-562 leukemia),growth (MALME-3M melanoma),growth (MDA-MB-231 breast),growth (RXF 393 renal),growth (SF-268 CNS),growth (SF-295 CNS),growth (SF-539 CNS),growth (UACC-257 melanoma),growth (M14 melanoma),growth (HCT-15 colon)
c1ccc2cc(C[n+]3ccn(CCCCCCCn4cc[n+](Cc5ccc6ccccc6c5)c4)c3)ccc2c1,14.4%,59.5%,58.6%,32.6%,14.6%,5.87% (active),26.7%,95.8%,20%,49.2%,19.1%,-9.13% (active),49%,74%,34.4%,21.6%,33.4%,15.8%,47.1%,82.6%
CCOC(=O)c1c2c(c(C)n1Cc1ccccc1)-c1nc(N)ncc1CC2,93.9%,83.7%,94.7%,82.4%,102%,96.7%,104%,92%,131%,120%,94.2%,168%,79.3%,120%,104%,229%,103%,144%,111%,99.4%
Fc1ccc([C@@H]2CCNC[C@H]2COc2ccc3c(c2)OCO3)cc1,82.5%,83.2%,73.2%,79%,73.5%,64.6%,83%,68.2%,-77.5% (active),92.1%,51.7%,78.4%,11.5%,71.7%,92.3%,74.2%,89.5%,76.8%,49.7%,85.8%
O=C1CC(C(F)(F)F)=NN1C(=O)c1nn(-c2ccc(Cl)cc2)cc1O,101%,79.8%,15.6%,70.2%,71.2%,89.9%,91.2%,97.7%,125%,83.6%,96.7%,146%,81.9%,78.1%,56.7%,81.3%,82.7%,111%,88.4%,69.9%
Cc1cc(NC(=O)Nc2cc(Cl)ccc2C)no1,88.3%,105%,146%,96.2%,102%,103%,108%,102%,143%,111%,80.8%,191%,100%,126%,100%,112%,94.1%,115%,109%,100%
O=C1OCC/C1=C\OCCCO/C=C1\CCOC1=O,102%,103%,100%,122%,107%,98.3%,98.7%,102%,141%,115%,107%,95.2%,107%,117%,109%,106%,105%,106%,110%,98.1%
CN(CCOc1ccc(CC2SC(=O)NC2=O)cc1)c1ccccn1 (stereo not given),99.7%,98.9%,95.3%,94.3%,102%,95.9%,99.2%,108%,82.7%,107%,118%,88.3%,86.5%,110%,105%,98.9%,104%,98.4%,99.7%,96.2%
O=C1c2ccccc2C(=O)c2c1cccc2-n1nnc2ccccc21,106%,103%,118%,101%,111%,86%,116%,106%,116%,108%,95.6%,132%,125%,111%,103%,120%,112%,127%,127%,102%
CCCc1cc(=O)n2c(C(=O)Nc3ccccc3OC)c(C(=O)Nc3ccc(F)cc3)sc2n1,63% [30 µM],62.3% [30 µM],57.9% [30 µM],-16.7% [30 µM] (active),44.6% [30 µM],46.7% [30 µM],16.1% [30 µM],36.2% [30 µM],72.5% [30 µM],53.9% [30 µM],3.51% [30 µM] (active),64.1% [30 µM],58.3% [30 µM],-19.5% [30 µM] (active),-16.3% [30 µM] (active),-18.7% [30 µM] (active),-47% [30 µM] (active),76.3% [30 µM],80.6% [30 µM],79% [30 µM]
C[n+]1c2ccccc2c(Nc2ccc(N3CCCCC3)cc2)c2[nH]c3ccccc3c21,-76.3% (active),-56.5% (active),-95.2% (active),-93.8% (active),-84.1% (active),-96.5% (active),-88% (active),-98.5% (active),-87% (active),-95.7% (active),-74% (active),-77.8% (active),-91.1% (active),-96.5% (active),-93.4% (active),-85.7% (active),-99.1% (active),-98.7% (active),-97.3% (active),-78.8% (active)
CC[C@H](C)C(=O)O[C@H]1C[C@@H](C)C=C2C=C[C@H](C)[C@H](CC[C@@H]3C[C@@H](O)CC(=O)O3)[C@H]21,67.8%,95.5%,54.2%,104%,102%,27.3%,102%,90.5%,99.7%,106%,104%,89.7%,-35.3% (active),97.7%,42.7%,28.8%,95.9%,83.5%,59.2%,55.1%
CCOC(=O)c1c(C)nc(C)c(C(=O)OCC)c1-c1cccnc1,101%,106%,108%,94.6%,101%,95.8%,103%,94.5%,101%,116%,92.4%,111%,113%,131%,106%,112%,97.1%,108%,95%,97%
NC(=Nc1ccccc1)SCCCCSC(N)=Nc1ccccc1,71.2%,95%,85.2%,82.2%,101%,79.1%,85.1%,79.5%,125%,93.5%,44.5%,102%,67.5%,73.6%,90%,77.5%,114%,101%,84.6%,83.1%
CC1=C(C(=O)Nc2ccccc2)C(c2ccc3c(c2)OCCO3)NC(=O)N1 (stereo not given),101%,102%,107%,104%,107%,104%,98.8%,100%,105%,114%,98.5%,96.9%,118%,116%,100%,114%,100%,102%,103%,106%
